The text below walks through data of the supplement of paper PMC11732987, “Enantioselective OTUD7B fragment discovery through chemoproteomics screening and high-throughput optimisation” (Communications Chemistry, 2025).

What all share (test): log2 ratio of Biotin-Ahx-Ub-VS probe labelling (fragment/DMSO); higher = less target engagement (more negative = stronger competition), active = hit call of the paper (q ≤ 0.05, log2 ratio ≤ -1)
Holding throughout (settings): compound concentration: 200 uM; treatment time: 3 h

Experiment [1] concerns the target T1, ALG13 (UniProt Q9NP73).
T1 sequence (whole entry): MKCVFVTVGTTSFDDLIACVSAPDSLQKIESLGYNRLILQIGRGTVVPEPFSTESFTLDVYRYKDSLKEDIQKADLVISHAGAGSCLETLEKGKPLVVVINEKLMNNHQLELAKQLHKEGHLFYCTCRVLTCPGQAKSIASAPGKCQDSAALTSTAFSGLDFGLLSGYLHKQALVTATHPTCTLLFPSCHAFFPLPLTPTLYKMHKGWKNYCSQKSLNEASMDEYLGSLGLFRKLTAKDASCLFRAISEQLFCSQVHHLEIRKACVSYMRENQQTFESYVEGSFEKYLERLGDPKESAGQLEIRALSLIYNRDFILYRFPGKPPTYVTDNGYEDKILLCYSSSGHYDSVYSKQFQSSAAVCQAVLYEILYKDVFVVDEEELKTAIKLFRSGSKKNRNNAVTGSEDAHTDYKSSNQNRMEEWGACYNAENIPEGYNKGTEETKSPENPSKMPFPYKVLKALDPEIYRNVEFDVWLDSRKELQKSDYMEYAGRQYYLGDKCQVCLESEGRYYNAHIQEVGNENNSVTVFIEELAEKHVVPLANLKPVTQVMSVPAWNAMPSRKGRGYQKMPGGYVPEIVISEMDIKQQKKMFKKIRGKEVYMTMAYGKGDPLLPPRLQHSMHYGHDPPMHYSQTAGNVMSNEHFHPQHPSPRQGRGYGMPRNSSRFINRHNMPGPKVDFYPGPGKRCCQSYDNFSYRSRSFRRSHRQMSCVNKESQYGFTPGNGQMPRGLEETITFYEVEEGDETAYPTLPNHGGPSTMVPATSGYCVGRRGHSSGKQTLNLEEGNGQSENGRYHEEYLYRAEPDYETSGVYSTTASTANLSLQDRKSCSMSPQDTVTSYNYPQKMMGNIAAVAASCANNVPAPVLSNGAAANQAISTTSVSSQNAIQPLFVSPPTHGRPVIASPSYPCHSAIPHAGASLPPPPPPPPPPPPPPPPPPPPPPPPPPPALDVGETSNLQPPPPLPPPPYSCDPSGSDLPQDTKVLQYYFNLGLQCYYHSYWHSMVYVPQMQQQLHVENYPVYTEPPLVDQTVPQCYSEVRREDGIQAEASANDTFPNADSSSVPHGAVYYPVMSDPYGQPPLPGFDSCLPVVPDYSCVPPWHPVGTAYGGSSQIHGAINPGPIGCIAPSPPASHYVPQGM
The procedure, abridged:
(§1)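 HEK293T lysate in Tris/CHAPS/IGEPAL buffer with protease inhibitors (495 µg per sample) was given fragment at 200 µM or vehicle for 3 h, in triplicate. It then received Biotin-Ahx-Ub-VS at 0.5 µM final for 1 h. Labelled DUBs were NeutrAvidin-enriched, digested with LysC and trypsin, and run by diaPASEF LC-MS/MS. Values are average log2 fragment/vehicle ratios by unpaired t-test on global-median-normalised Spectronaut quantities of proteins with ≥2 unique peptides.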

Experiment [2] addresses ATXN3 (UniProt P54252). The procedure, abridged:
as §1

The target of experiment [3] is T2, BAP1 (UniProt Q92560).
T2 sequence (whole entry): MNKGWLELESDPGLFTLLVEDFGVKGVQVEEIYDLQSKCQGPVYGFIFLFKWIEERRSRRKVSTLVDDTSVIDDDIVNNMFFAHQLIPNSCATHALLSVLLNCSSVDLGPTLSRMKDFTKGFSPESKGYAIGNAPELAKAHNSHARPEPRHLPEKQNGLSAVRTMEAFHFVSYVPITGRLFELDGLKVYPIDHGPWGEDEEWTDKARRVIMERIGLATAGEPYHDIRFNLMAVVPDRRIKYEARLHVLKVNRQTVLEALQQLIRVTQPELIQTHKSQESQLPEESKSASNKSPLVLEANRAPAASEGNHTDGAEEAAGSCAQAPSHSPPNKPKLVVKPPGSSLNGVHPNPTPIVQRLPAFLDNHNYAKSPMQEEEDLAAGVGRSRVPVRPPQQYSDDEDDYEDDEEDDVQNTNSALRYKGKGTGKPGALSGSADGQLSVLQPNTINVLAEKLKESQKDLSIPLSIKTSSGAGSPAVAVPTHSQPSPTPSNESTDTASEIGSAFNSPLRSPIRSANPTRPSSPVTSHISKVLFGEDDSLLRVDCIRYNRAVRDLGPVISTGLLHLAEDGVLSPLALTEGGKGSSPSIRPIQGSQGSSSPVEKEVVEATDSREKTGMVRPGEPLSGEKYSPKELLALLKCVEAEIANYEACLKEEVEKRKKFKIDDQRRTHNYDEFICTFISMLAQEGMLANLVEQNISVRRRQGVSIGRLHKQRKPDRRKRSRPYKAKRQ
An outline of the steps:
as §1

In experiment [4] the target is EIF3F (UniProt O00303). The procedure, abridged: as §1
Sequence of EIF3F (O00303 whole entry): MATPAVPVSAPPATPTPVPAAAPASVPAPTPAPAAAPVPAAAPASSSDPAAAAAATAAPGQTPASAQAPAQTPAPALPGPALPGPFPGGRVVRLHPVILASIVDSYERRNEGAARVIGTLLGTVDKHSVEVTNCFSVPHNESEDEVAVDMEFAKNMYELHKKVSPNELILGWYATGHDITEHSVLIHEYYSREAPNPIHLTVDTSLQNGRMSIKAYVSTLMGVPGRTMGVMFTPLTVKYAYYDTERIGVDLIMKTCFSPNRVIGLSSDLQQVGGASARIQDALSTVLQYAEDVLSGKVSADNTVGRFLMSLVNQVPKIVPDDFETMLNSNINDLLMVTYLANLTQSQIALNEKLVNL
Experiment [5] addresses EIF3H (UniProt O15372). An outline of the steps: as §1
In experiment [6] the target is T3, FAM105A (UniProt Q9NUU6).
T3 sequence (whole entry): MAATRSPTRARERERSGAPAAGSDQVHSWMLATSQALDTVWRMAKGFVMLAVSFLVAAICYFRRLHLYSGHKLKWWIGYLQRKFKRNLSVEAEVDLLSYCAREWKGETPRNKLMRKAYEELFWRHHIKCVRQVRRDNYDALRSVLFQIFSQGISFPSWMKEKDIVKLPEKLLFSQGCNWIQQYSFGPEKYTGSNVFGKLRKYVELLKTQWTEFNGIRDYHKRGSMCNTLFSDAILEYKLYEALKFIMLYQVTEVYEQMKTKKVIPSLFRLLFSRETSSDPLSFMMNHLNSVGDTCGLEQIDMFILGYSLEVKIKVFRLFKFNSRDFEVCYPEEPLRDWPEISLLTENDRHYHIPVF
An outline of the steps: as §1

The target of experiment [7] is OTUB1 (UniProt Q96FW1). The procedure, abridged: as §1
Sequence of OTUB1 (Q96FW1 whole entry): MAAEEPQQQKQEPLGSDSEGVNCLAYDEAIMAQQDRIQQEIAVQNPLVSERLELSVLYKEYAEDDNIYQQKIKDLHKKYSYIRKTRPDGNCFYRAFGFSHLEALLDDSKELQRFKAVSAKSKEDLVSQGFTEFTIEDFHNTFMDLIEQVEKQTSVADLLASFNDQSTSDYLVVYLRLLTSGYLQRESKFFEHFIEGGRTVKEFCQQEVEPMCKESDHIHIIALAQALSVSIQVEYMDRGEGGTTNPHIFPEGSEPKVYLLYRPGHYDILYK
Experiment [8] deals with T4, OTUD4 (UniProt Q01804).
T4 sequence (whole entry): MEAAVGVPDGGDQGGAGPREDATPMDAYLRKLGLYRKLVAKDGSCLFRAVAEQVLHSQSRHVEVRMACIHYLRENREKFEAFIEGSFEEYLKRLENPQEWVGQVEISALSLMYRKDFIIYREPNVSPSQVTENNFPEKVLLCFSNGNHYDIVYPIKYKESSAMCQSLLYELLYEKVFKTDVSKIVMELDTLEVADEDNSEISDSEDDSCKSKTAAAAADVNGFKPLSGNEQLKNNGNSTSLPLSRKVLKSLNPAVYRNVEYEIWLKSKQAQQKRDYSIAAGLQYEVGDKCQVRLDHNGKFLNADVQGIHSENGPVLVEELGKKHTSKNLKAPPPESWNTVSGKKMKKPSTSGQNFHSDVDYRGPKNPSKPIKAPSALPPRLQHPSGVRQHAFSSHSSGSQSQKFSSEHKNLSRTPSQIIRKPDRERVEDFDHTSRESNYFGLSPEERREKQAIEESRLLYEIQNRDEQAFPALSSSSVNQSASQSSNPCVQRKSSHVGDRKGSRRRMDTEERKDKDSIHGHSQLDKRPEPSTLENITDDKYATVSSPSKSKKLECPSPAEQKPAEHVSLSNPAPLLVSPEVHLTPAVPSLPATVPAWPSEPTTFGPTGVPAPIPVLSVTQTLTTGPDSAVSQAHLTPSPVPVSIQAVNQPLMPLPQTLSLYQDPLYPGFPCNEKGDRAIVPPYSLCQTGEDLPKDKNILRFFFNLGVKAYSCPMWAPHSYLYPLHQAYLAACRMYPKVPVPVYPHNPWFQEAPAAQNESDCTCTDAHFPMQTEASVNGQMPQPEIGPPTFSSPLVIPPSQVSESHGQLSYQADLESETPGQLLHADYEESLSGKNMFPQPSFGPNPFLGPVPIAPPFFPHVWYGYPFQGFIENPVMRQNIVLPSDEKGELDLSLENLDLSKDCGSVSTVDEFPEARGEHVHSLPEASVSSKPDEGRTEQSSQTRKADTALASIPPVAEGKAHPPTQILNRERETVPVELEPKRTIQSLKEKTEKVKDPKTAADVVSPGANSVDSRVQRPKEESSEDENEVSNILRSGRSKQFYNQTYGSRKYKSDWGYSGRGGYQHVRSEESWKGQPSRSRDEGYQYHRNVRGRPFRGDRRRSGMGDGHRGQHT
The procedure, abridged: as §1

Experiment [9] deals with T5, OTUD5 (UniProt Q96G74).
T5 sequence (whole entry): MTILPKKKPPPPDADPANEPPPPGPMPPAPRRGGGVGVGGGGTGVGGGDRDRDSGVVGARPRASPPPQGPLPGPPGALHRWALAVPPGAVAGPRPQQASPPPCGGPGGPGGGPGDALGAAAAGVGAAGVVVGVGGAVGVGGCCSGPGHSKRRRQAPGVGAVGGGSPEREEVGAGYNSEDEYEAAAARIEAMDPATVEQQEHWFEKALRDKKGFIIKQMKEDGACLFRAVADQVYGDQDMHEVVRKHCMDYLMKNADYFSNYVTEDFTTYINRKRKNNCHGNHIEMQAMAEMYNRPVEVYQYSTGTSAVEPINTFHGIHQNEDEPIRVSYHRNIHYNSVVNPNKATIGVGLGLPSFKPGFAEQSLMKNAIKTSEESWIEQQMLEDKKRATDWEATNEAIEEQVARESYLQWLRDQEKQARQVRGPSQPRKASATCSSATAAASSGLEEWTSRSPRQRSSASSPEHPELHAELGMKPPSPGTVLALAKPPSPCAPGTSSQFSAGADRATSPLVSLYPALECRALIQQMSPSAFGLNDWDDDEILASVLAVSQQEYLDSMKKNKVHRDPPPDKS
The procedure, abridged: as §1

The structures appear in SMILES notation. A number with no mark means an inactive call.

Sequence of EIF3H (O15372 whole entry): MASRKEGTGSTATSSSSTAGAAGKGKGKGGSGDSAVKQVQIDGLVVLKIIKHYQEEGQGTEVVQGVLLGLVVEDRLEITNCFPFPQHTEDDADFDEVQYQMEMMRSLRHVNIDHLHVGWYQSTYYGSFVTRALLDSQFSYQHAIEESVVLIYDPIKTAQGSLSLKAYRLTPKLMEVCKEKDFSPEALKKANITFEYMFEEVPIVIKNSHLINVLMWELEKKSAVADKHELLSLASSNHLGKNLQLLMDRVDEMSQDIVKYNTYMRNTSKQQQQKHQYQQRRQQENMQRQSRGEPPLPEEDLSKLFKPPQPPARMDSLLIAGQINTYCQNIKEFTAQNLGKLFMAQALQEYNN
Sequence of ATXN3 (P54252 whole entry): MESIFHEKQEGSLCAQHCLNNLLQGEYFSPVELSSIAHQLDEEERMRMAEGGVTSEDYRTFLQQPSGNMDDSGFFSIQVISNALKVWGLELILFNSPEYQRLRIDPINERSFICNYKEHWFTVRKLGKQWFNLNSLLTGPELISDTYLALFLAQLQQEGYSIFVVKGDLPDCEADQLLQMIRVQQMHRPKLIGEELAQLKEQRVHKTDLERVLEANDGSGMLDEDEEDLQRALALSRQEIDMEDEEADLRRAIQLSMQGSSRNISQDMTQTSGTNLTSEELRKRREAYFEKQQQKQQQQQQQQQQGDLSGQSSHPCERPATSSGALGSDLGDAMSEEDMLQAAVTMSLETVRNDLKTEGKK

For the compound `Cl.O=C(CCl)N1CCn2cncc2C1`, the “log2 ratio of Biotin-Ahx-Ub-VS probe labelling” value (shortened to “log2 ratio”) was 0.285 in experiment [1]; -0.224 in [2]; -0.163 in [3]; -0.0339 in experiment [4]; 0.0971 in [5]; -0.433 in experiment [6]. Moreover, the “log2 ratio” value in experiment [7] is -0.000993; in [8], 0.0549; in [9], -0.214.
With `O=C(CCl)N[C@H]1CC[C@@H](CO)CC1`, the “log2 ratio” value is 0.27 in [1]; -0.868 in experiment [2]; -1.34 (active) in experiment [3]; -0.486 in experiment [4]; 0.0529 in [5]; -0.00946 in experiment [6]. The entries for the “log2 ratio” value in experiment [7], in experiment [8] and in experiment [9] were -0.626, -0.852 and -0.686, respectively.
As to `Cl.O=C(CCl)N1CC(c2ccc(Br)cn2)C1`, the “log2 ratio” value in experiment [1] is 0.23; in experiment [2], -0.38; in [3] it was -1.49 (active); in experiment [4], -0.158; in [5] it was 0.134; in [6] it was 0.0979. Further, the “log2 ratio” value in [7] was -0.157; in experiment [8], -0.553; in [9], -0.45.
On to `Cc1cccc(NC(=O)[C@@H]2CCCN2C(=O)CCl)n1`, for which the “log2 ratio” value in experiment [1] was 0.103; in experiment [2] it was -0.532; in [3], -0.719; in experiment [4] it was -0.372; in experiment [5], 0.0856; in experiment [6], 0.18. For the same compound, the “log2 ratio” value in experiment [7] was -0.512; in experiment [8], -0.432; in experiment [9], -0.514.
Turning to `C/C(=C\CNC(=O)CCl)c1cnn(C)c1.Cl`, the “log2 ratio” value was 0.0802 in [1]; -0.277 in [2]; -1.56 (active) in experiment [3]; -0.217 in experiment [4]; 0.0454 in [5]; 0.298 in [6]. Also, the results for the “log2 ratio” value in experiment [7], in [8] and in [9] were -0.376, 0.00615 and -0.115, respectively.
Take `O=C(CCl)NCC1(c2ccccc2)CC1`: the “log2 ratio” value in [1] was -1.4 (active); in experiment [2], 0.0359; in experiment [3], -1.15 (active); in experiment [4], -0.053; in experiment [5] it was 0.176; in experiment [6], -0.0439. Further, the “log2 ratio” value in experiment [7] is 0.0757; in experiment [8] it was -0.368; in experiment [9] it was -0.335.
As for `O=C(CCl)N1CCC(C(O)c2ccc(F)cc2)CC1` (stereo not drawn), the “log2 ratio” value in [1] was 0.00454; in experiment [2], -0.475; in experiment [3], -0.334; in experiment [4] it was -0.0081; in experiment [5], 0.17; in experiment [6] it was -0.0782. Further, the “log2 ratio” value is -0.215 in experiment [7], -0.0305 in [8] and -0.189 in experiment [9].
